The list is not random: actives were taken first. Their share in the collection is about 19%.
TDP1 cell CPT = growth inhibition of DT40 Tdp1-/-;hTDP1 cells with camptothecin (screen for TDP1 inhibitors); Potency, µM (titrated, usually from 46.2 µM), for inactives: at the top dose activity change, negative = growth inhibition, most hits filed as inhibitors; chicken DT40 Tdp1-/-;hTDP1 cells + 20 nM CPT, ATP luminescence, 48 h; 420,000 compounds, 12% hits; further: potency means the concentration at half of the fitted maximal effect; nearly all actives have a fitted effect of over 55% in size
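Chicken DT40 Tdp1-/- cells stably complemented with human TDP1 were seeded at 400 cells/well in medium containing 20 nM camptothecin, exposed to pin-transferred compounds, and grown at 37 °C for at least 48 hr. Viability was read as ATP luminescence.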
TDP1 block = TDP1 (human) enzyme inhibition; Q9NUW8; recombinant TDP1, AlphaScreen DNA substrate cleavage; Potency, µM (series often up to 130 µM), for the others: at the top dose activity change, negative = inhibition, usual class: inhibitors; 350,000 compounds, 0.28% hits; AID 485290; further: potency means the concentration at half of the fitted maximal effect; nearly all actives have a fitted effect of over 40% in size
Target sequence (Q9NUW8 whole entry, looked up): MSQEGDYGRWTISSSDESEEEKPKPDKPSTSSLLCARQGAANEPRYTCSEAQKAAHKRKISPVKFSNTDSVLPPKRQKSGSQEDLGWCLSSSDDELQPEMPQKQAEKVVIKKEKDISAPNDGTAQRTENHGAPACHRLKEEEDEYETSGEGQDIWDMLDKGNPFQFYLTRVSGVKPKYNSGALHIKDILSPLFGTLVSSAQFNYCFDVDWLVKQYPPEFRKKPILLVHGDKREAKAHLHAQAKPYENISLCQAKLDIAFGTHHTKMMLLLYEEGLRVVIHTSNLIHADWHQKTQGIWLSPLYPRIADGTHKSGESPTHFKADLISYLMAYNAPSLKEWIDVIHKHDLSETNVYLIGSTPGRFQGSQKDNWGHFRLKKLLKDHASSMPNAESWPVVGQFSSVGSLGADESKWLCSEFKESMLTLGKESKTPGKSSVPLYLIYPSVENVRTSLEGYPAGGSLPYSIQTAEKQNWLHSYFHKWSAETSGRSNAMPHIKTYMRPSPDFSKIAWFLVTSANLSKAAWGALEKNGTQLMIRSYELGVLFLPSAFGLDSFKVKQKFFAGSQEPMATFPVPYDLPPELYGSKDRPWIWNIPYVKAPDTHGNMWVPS
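Signal: AlphaScreen proximity between streptavidin donor and anti-FITC acceptor beads on intact substrate. Reaction: Tdp1 1 nM, substrate 15 nM final, 5 min RT after 15 min compound preincubation.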
TDP1 cell noCPT = qHTS for Inhibitors of human tyrosyl-DNA phosphodiesterase 1 (TDP1): qHTS in cells in absence of CPT | DT40 Tdp1-/- hTDP1 cells, no CPT, ATP luminescence, 48 h | Potency, µM (top dose mostly 46.2 µM), for the others: at the highest dose activity change, negative = growth inhibition, most hits filed as inhibitors | 420,000 compounds, 15% hits; further: potency means the concentration at half of the fitted maximal effect; nearly all actives have a fitted effect of over 55% in size
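Compound effects on proliferation are scored in DT40 Tdp1-/-;hTDP1 cells in the absence of CPT. ATP levels (CellTiter-Glo luminescence) are recorded after a ≥48 hr, 37 °C incubation.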
IL-1B inflam inh = blocks inflammasome-driven IL-1 beta release; THP-1 LPS/ATP IL-1B secretion, AlphaLISA, 16 h; stronger effect = lower value; activity change, % at 57.5 µM; 360,000 compounds, 4.7% hits; AID 743279; in the data active means activity change below about -50%; inconclusive means mostly about -30% to -49%
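THP-1 cells pretreated 1 hr with compounds (up to 57.5 uM final), then stimulated with LPS (250 ng/mL final) plus ATP (1.25 mM final); secreted IL-1B measured by AlphaLISA after 16 hr, decreased signal indicating inhibition.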
Giardia kill = kills Giardia lamblia; 340,000 compounds, 0.15% hits; activity change, % at 7.66 µM, hits read low; Giardia lamblia trophozoite viability; in the data active means activity change below about -80%; inconclusive means between about -30% and that limit;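 further: parasites exposed to compound for two days anaerobically before the ATP read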
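Giardia lamblia trophozoites (100 cells/well) were incubated with compounds for 48 h at 37 deg C under anaerobic conditions. Viability was read as ATP content by one-step luminescence after 15-30 min at room temperature.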
ELG1 repair inh = ELG1-dependent DNA repair inhibition; HEK293T ELG1-luciferase reporter, luminescence, 16 h; DNA damage induced by 5-fluorouridine; 330,000 compounds, 2.3% hits; Potency, µM (highest dose often 46.1 µM), inactives show at the top dose activity change, negative = inhibition, hits mostly inhibitors; AID 504467; further: potency means the concentration at half of the fitted maximal effect; nearly all actives have a fitted effect of over 55% in size
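5-Fluorouridine DNA damage + compound/DMSO, 2,000 cells/well, 16 h, 37 °C/5% CO2. ONE-Glo, 30 min RT, luminescence. Readout = decrease in reporter signal.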
* hit, by the source's call; ? = inconclusive; . = no result shown; ! = a repeat was not active; [ ] = another dose, or the depositor's remark. Unless noted, the call rests on the fitted dose curve; in most records, active means well fitted curve in the direction sought with a large enough effect; inconclusive means small, poorly fitted or top-dose-only effect, or another doubt; inactive means no such curve, though single readings can be large; an effect the other way counts as inactive or inconclusive. On the % scale 0 is the no-effect control and ±100 the full control effect.

SMILES | TDP1 cell CPT | TDP1 block | TDP1 cell noCPT | IL-1B inflam inh | Giardia kill | ELG1 repair inh
CC1=C(C(=O)Nc2cc(C(=O)N3CCN(c4ccc(Cl)cc4)CC3)ccc2C)SCCO1 | 18.4µM* | . | 14.6µM* | -29.2 | . | .
O=C(Cc1ccc(F)cc1)N/N=C/c1ccccn1 | -19.2% | 2.7% | -17.4% | -12.6 | -11.6 | 4.9%
CCc1ccc(-c2csc3ncn(CC)c(=O)c23)cc1 | -2.3% | -2.4% | 1.8% | -24.2 | 9.1 | -3.5%
CC(=O)c1ccc(NC(=S)Nc2ccc(Br)c(Cl)c2)cc1 | ? | 0.0% | ? | ? | -4.6 | 0.8%
OC(c1ccccc1)(c1nc(-c2cc3ccccc3o2)cs1)C(F)(F)F (configuration not stated) | 20.6µM* | . | 16.4µM* | 0.0 | . | .
Cc1cc(OCC(O)CN2CCN(c3ccccn3)CC2)cc(C)c1Cl (configuration not stated) | ? | . | ? | -69.0* | -21.2 | -9.6%
Cc1ccccc1C(=O)Nc1ccnn1C1CCN(C(C)Cc2ccccc2F)CC1 (configuration not stated) | 23.1µM* | 1.9% | -53.6% | -6.9 | 5.8 | ?
CC(=O)N1c2ccccc2CC1C(=O)NCc1cccc(Cl)c1 (configuration not stated) | ? | 0.0% | -29.5% | . | . | .
Cc1ccc(S(=O)(=O)N2CCN(c3ncnc4c3cnn4-c3ccccc3)CC2)cc1 | -0.6% | 4.1% | -16.7% | -2.3 | -12.2 | 1.7%
CCn1c(=O)n(CC)c2cc(N)ccc21 | 4.3% | 6.2% | 7.7% | -0.2 | ? | ?
Cc1cc(C(Br)(Br)Br)nc2ccccc12 | 2.51µM* | . | 2.51µM* | . | . | .
COc1ccc(-n2nnnc2CNC(=O)c2ccc(S(=O)(=O)N3CCOCC3)cc2)cc1 | 8.2% | 1.4% | -13.5% | 10.0 | -13.1 | ?
CCOc1ccc(Cn2c(=O)sc3ccccc32)cc1OC | ? | 1.9% | ? | -1.1 | 24.2 | ?
C=CCn1c(SCc2c(F)cccc2Cl)nnc1-c1ccco1 | 20.6µM* | 2.0% | 16.4µM* | -25.9 | -10.3 | -17.0%
COc1ccc(S(=O)(=O)Nc2cccc(S(=O)(=O)NC3=NCCC3)c2)cc1[N+](=O)[O-] | -10.8% | -8.9%[0.505 µM] | -0.6% | 11.5 | -6.3 | 12.2%
CCN1CCN(C(=O)NC2CC(=O)N(c3ccc(OC)cc3)C2)CC1 (configuration not stated) | 15.4% | -1.2% | 16.5% | -68.9* | -23.9 | 12.3%
O=C(COC(=O)c1ccc[n+]([O-])c1)Nc1cc([N+](=O)[O-])ccc1Cl | 11.0% | -5.9% | -0.3% | -3.0 | -0.4 | ?
CCOC(=O)C1CCCCN1C(=O)/C(=C/c1ccc(OC)cc1)c1ccc(OC)c(OC)c1 (configuration not stated) | 18.4µM* | 3.5% | ? | -10.6 | 7.3 | 18.3µM*
Cc1[nH]c2ccccc2c1C(=O)C(=O)Nc1ccc2c(c1)OCO2 | -17.0% | 5.1% | ? | -9.7 | -4.2 | ?
CCc1nc2ccc(C(=O)NCc3cccs3)cn2c1N(CCC(C)C)CCN(C)C | ? | . | ? | -25.0 | . | .
O=C(CSc1ncc(-c2ccccc2)n1-c1ccccc1)NCc1ccco1 | ? | 9.8% | 16.4µM* | -1.6 | 0.6 | -14.9%
COc1ccc(/C=C/C(=O)c2cc(Br)ccc2O)cc1OC | -26.2% | 8.0% | -28.5% | -17.3 | -16.7 | ?
CN1CCN(NC(=S)Nc2ccc(OC(F)F)cc2)CC1 | 11.6% | 8.0% | -20.4% | -5.3 | 13.4 | ?
CCN(CC)C(=O)C1CCCN(c2ncnc3c2cnn3-c2ccc(Cl)cc2)C1 (configuration not stated) | ? | . | 18.4µM* | -53.9* | -3.9 | ?
CN(C)S(=O)(=O)c1ccc(NC(=O)CN2CCN(C(c3ccccc3)c3ccccc3)CC2)cc1 | ? | 1.0% | 20.6µM* | 11.1 | -15.8 | 11.3%
SMILES | TDP1 cell CPT | TDP1 block | TDP1 cell noCPT | IL-1B inflam inh | Giardia kill | ELG1 repair inh
COc1ccc(NS(=O)(=O)c2cccc(-c3n[nH]c(=S)n3Cc3ccccc3)c2)cc1 | 9.7% | 6.0% | ? | 38.0 | 17.3 | -6.6%
COc1ccc(C2NC(c3ccc(OC)cc3)C(c3ccccc3)C(=O)C2c2ccccc2)cc1 (configuration not stated) | -22.6% | 3.5% | 20.6µM* | -5.5 | 13.0 | 6.6%
CC(C)Cn1nc(C(=O)Nc2cccc(C(=O)NC3CC3)c2)c2ccccc2c1=O | ? | -2.8%[56.1 µM] | 18.4µM* | -1.4 | ? | 16.4µM*
CC1Cc2ccccc2N1S(=O)(=O)c1cccs1 (configuration not stated) | 20.6µM* | 5.4% | 16.4µM* | 0.0 | 28.3 | -6.5%
Cc1ccc(S(=O)(=O)N2c3ccccc3CC2C)cc1 (configuration not stated) | ? | 0.0% | ? | -3.4 | 3.4 | ?
O=C(CCC(C(=O)c1ccccc1)c1ccccc1)c1ccccc1 (configuration not stated) | ? | . | ? | 22.3 | . | .
CCOC(=O)c1sc2nc(C)nc(NCc3ccccc3OC)c2c1C | 23.1µM* | . | ? | -29.7 | -11.8 | ?
